Data published in PubChem BioAssay AID1159580 (chemical genetic matrix, 2015).
Among all 5,500 compounds or so, about 2,000 (36%) were called active. Roughly 18% stayed inconclusive and do not appear here. Rule as the data show it: active = normalized growth mostly below about 0.91 (no sharp cut-off); inconclusive = no clear call, values can overlap the other calls; inactive = mostly above about 0.92. The list shows a part of the results.

Test: chemical genetic growth profiling, strain panel (AID 1159580);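 also: tested at 20 µM; growth read once vehicle control cultures reached saturation at 30 °C; 1 = growth at the plate median or of vehicle wells; lower values mean less growth of the strain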
Settings: growth OD
[1] = S. cerevisiae deletion strains, locus YDL101C, strain DUN1, stronger effect = lower value
[2] = S. cerevisiae deletion strains, locus YHR030C, strain SLT2, stronger effect = lower value
[3] = S. cerevisiae deletion strains, locus YAL013W, strain DEP1, stronger effect = lower value
[4] = S. cerevisiae deletion strains, locus YBR229C, strain ROT2, stronger effect = lower value
[5] = S. cerevisiae deletion strains, locus YDR150W, strain NUM1, stronger effect = lower value
[6] = S. cerevisiae deletion strains, locus YEL061C, strain CIN8, stronger effect = lower value
[7] = S. cerevisiae deletion strains, locus YGR078C, strain PAC10, stronger effect = lower value
[8] = S. cerevisiae deletion strains, locus YHR087W, strain rtc3, stronger effect = lower value
[9] = S. cerevisiae deletion strains, locus YJR043C, strain POL32, stronger effect = lower value
[10] = S. cerevisiae deletion strains, locus YJR075W, strain HOC1, stronger effect = lower value
[11] = S. cerevisiae deletion strains, locus YLR039C, strain RIC1, stronger effect = lower value
[12] = S. cerevisiae deletion strains, locus YLR058C, strain SHM2 (second series), stronger effect = lower value
[13] = S. cerevisiae deletion strains, locus YLR085C, strain ARP6, stronger effect = lower value
[14] = S. cerevisiae deletion strains, locus YLR262C, strain YPT6, stronger effect = lower value
[15] = S. cerevisiae deletion strains, locus YML094W, strain GIM5, stronger effect = lower value
[16] = S. cerevisiae deletion strains, locus YMR219W, strain ESC1, stronger effect = lower value
[17] = S. cerevisiae deletion strains, locus YMR263W, strain SAP30, stronger effect = lower value
[18] = S. cerevisiae deletion strains, locus YNL153C, strain GIM3, stronger effect = lower value
[19] = S. cerevisiae deletion strains, locus YNL298W, strain CLA4 (second series), stronger effect = lower value
[20] = S. cerevisiae deletion strains, locus YNL322C, strain KRE1, stronger effect = lower value
[21] = S. cerevisiae deletion strains, locus YNR030W, strain Alg12, stronger effect = lower value
[22] = S. cerevisiae deletion strains, locus YPL055C, strain LGE1, stronger effect = lower value
[23] = S. cerevisiae deletion strains, locus YPL241C, strain CIN2, stronger effect = lower value
[24] = S. cerevisiae deletion strains, locus YPR135W, strain CTF4, stronger effect = lower value

Measured: normalized growth

S=C(NCc1cccs1)Nc1cc(Cl)cc(Cl)c1
inactive: S. cerevisiae deletion strains, locus YAR019C, strain CDC15, stronger effect = lower value 0.942 | S. cerevisiae deletion strains, locus YBL105C, strain PKC1, stronger effect = lower value 0.947 | S. cerevisiae deletion strains, locus YBR135W, strain CKS1, stronger effect = lower value 0.936 | S. cerevisiae deletion strains, locus YBR136W, strain MEC1, stronger effect = lower value 0.945 | S. cerevisiae deletion strains, locus YBR160W, strain CDC28, stronger effect = lower value 0.944 | S. cerevisiae deletion strains, locus YDL017W, strain CDC7, stronger effect = lower value 0.955 | S. cerevisiae deletion strains, locus YDL028C, strain MPS1, stronger effect = lower value 0.944 | [1] 0.979 | S. cerevisiae deletion strains, locus YDL108W, strain KIN28, stronger effect = lower value 0.947 | S. cerevisiae deletion strains, locus YDL132W, strain cdc53, stronger effect = lower value 0.962 | S. cerevisiae deletion strains, locus YDL214C, strain PRR2, stronger effect = lower value 0.912 | S. cerevisiae deletion strains, locus YDR052C, strain DBF4, stronger effect = lower value 0.96 | S. cerevisiae deletion strains, locus YDR054C, strain cdc34, stronger effect = lower value 0.967 | S. cerevisiae deletion strains, locus YDR226W, strain ADK1, stronger effect = lower value 0.955 | S. cerevisiae deletion strains, locus YDR477W, strain SNF1, stronger effect = lower value 0.894 | S. cerevisiae deletion strains, locus YER123W, strain YCK3, stronger effect = lower value 0.848 | S. cerevisiae deletion strains, locus YER133W, strain GLC7, stronger effect = lower value 0.867 | S. cerevisiae deletion strains, locus YFL009W, strain cdc4, stronger effect = lower value 0.928 | S. cerevisiae deletion strains, locus YFL029C, strain CAK1, stronger effect = lower value 0.936 | S. cerevisiae deletion strains, locus YFR003C, strain YPI1, stronger effect = lower value 0.948 | S. cerevisiae deletion strains, locus YFR019W, strain FAB1, stronger effect = lower value 0.95 | S. cerevisiae deletion strains, locus YFR028C, strain CDC14, stronger effect = lower value 0.959 | S. cerevisiae deletion strains, locus YGR040W, strain KSS1, stronger effect = lower value 0.891 | S. cerevisiae deletion strains, locus YGR052W, strain FMP48, stronger effect = lower value 0.964 | S. cerevisiae deletion strains, locus YGR092W, strain DBF2, stronger effect = lower value 0.739 | [2] 0.988 | S. cerevisiae deletion strains, locus YHR079C, strain IRE1, stronger effect = lower value 0.961 | S. cerevisiae deletion strains, locus YHR082C, strain KSP1, stronger effect = lower value 0.901 | S. cerevisiae deletion strains, locus YHR205W, strain SCH9, stronger effect = lower value 0.946 | S. cerevisiae deletion strains, locus YIL147C, strain SLN1, stronger effect = lower value 0.949 | S. cerevisiae deletion strains, locus YJL095W, strain BCK1, stronger effect = lower value 0.958 | S. cerevisiae deletion strains, locus YJL128C, strain PBS2, stronger effect = lower value 0.892 | S. cerevisiae deletion strains, locus YJL157C, strain FAR1, stronger effect = lower value 0.879 | S. cerevisiae deletion strains, locus YJR016C, strain ILV3, stronger effect = lower value 0.948 | S. cerevisiae deletion strains, locus YJR066W, strain TOR1 (second series), stronger effect = lower value 0.874 | S. cerevisiae deletion strains, locus YJR066W, strain TOR1, stronger effect = lower value 0.917 | S. cerevisiae deletion strains, locus YKL048C, strain ELM1, stronger effect = lower value 0.953 | S. cerevisiae deletion strains, locus YKL067W, strain YNK1, stronger effect = lower value 0.902 | S. cerevisiae deletion strains, locus YKL101W, strain HSL1, stronger effect = lower value 0.923 | S. cerevisiae deletion strains, locus YKL193C, strain SDS22, stronger effect = lower value 0.937 | S. cerevisiae deletion strains, locus YKL203C, strain TOR2, stronger effect = lower value 0.944 | S. cerevisiae deletion strains, locus YLR113W, strain HOG1, stronger effect = lower value 0.912 | S. cerevisiae deletion strains, locus YLR133W, strain CKI1, stronger effect = lower value 0.931 | S. cerevisiae deletion strains, locus YLR403W, strain SFP1, stronger effect = lower value 0.898 | S. cerevisiae deletion strains, locus YML070W, strain DAK1, stronger effect = lower value 0.883 | S. cerevisiae deletion strains, locus YMR001C, strain CDC5, stronger effect = lower value 0.941 | S. cerevisiae deletion strains, locus YMR205C, strain PFK2 (second series), stronger effect = lower value 0.918 | S. cerevisiae deletion strains, locus YMR277W, strain FCP1, stronger effect = lower value 0.934 | S. cerevisiae deletion strains, locus YNL006W, strain LST8, stronger effect = lower value 0.944 | S. cerevisiae deletion strains, locus YNL020C, strain ARK1, stronger effect = lower value 0.906 | S. cerevisiae deletion strains, locus YNL161W, strain CBK1, stronger effect = lower value 0.946 | S. cerevisiae deletion strains, locus YNL183C, strain NPR1, stronger effect = lower value 0.928 | S. cerevisiae deletion strains, locus YNL207W, strain RIO2, stronger effect = lower value 0.928 | S. cerevisiae deletion strains, locus YNL222W, strain SSU72, stronger effect = lower value 0.93 | S. cerevisiae deletion strains, locus YNL307C, strain MCK1 (second series), stronger effect = lower value 0.935 | S. cerevisiae deletion strains, locus YOL078W, strain AVO1, stronger effect = lower value 0.934 | S. cerevisiae deletion strains, locus YOL136C, strain PFK27, stronger effect = lower value 0.897 | S. cerevisiae deletion strains, locus YOR061W, strain CKA2, stronger effect = lower value 0.872 | S. cerevisiae deletion strains, locus YOR119C, strain RIO1, stronger effect = lower value 0.936 | S. cerevisiae deletion strains, locus YOR231W, strain MKK1, stronger effect = lower value 1.01 | S. cerevisiae deletion strains, locus YOR329C, strain SCD5, stronger effect = lower value 0.949 | S. cerevisiae deletion strains, locus YPL031C, strain PHO85, stronger effect = lower value 0.865 | S. cerevisiae deletion strains, locus YPL153C, strain RAD53, stronger effect = lower value 0.862 | S. cerevisiae deletion strains, locus YPL204W, strain HRR25, stronger effect = lower value 0.878 | S. cerevisiae deletion strains, locus YPL209C, strain IPL1, stronger effect = lower value 0.942 | S. cerevisiae deletion strains, locus YPL256C, strain CLN2, stronger effect = lower value 0.961 | S. cerevisiae deletion strains, locus YPR025C, strain CCL1, stronger effect = lower value 0.949 | S. cerevisiae deletion strains, locus YPR106W, strain ISR1, stronger effect = lower value 0.948 | S. cerevisiae deletion strains, locus YPR111W, strain DBF20, stronger effect = lower value 0.952 | S. cerevisiae deletion strains, strain NNK1, stronger effect = lower value 0.959 | S. cerevisiae deletion strains, strain TSCII, stronger effect = lower value 0.936

COc1ccccc1NC(=S)NCCc1ccc(OC)c(OC)c1
inactive: [3] 0.997 | [4] 1 | [1] 1.05 | [5] 1.02 | [6] 0.998 | [7] 0.998 | [2] 0.979 | [8] 1.02 | [9] 0.982 | [10] 0.991 | [11] 0.91 | [12] 0.99 | [13] 0.942 | [14] 0.954 | [15] 1.1 | [16] 0.999 | [17] 0.989 | [18] 1.02 | [19] 0.952 | [20] 0.997 | [21] 1.02 | [22] 1.03 | [23] 0.927 | [24] 1.04

COc1cc([C@@H]2c3cc4c(cc3[C@H](O)C3COC(=O)[C@@H]32)OCO4)cc(OC)c1OC (stereo not given in full)
inactive: S. cerevisiae deletion strains, locus YAL040C, strain CLN3, stronger effect = lower value 1.06 | S. cerevisiae deletion strains, locus YCL061C, strain MRC1 (second series), stronger effect = lower value 0.999 | S. cerevisiae deletion strains, locus YDR363W, strain ESC2, stronger effect = lower value 1 | S. cerevisiae deletion strains, locus YER002W, strain NOP16, stronger effect = lower value 1.02 | [7] 1.02 | [18] 1.04 | S. cerevisiae deletion strains, locus YNL175C, strain NOP13, stronger effect = lower value 1.02 | S. cerevisiae deletion strains, locus YNL197C, strain WHI3, stronger effect = lower value 1 | S. cerevisiae deletion strains, locus YNL224C, strain SQS1, stronger effect = lower value 1 | S. cerevisiae deletion strains, locus YOR083W, strain WHI5 (second series), stronger effect = lower value 1

CC(=N/O)/C(C)=C/c1ccc(Cl)cc1
inactive: [5] 0.847
active: [3] 0.8 | [4] 0.822 | [1] 0.835 | [6] 0.648 | [7] 0.752 | S. cerevisiae deletion strains, locus YGR229C, strain SMI1, stronger effect = lower value 0.898 | [2] 0.165 | [8] 0.785 | [9] 0.824 | [10] 0.521 | [11] 0.327 | [12] 0.848 | [13] 0.164 | [14] 0.311 | [15] 0.712 | [16] 0.855 | [17] 0.837 | [18] 0.852 | [19] 0.441 | [20] 0.885 | [21] 0.555 | S. cerevisiae deletion strains, locus YOL006C, strain TOP1, stronger effect = lower value 0.305 | [22] 0.56 | [23] 0.502 | [24] 0.231

C/C(=N/O)c1ccn(S(=O)(=O)c2ccc(Cl)cc2)c1
inactive: [3] 0.998 | [4] 1.02 | S. cerevisiae deletion strains, locus YCL061C, strain MRC1, stronger effect = lower value 1.05 | [1] 1.03 | S. cerevisiae deletion strains, locus YDL134C, strain PPH21, stronger effect = lower value 1 | [5] 0.891 | [6] 0.983 | [7] 1.01 | [2] 1.02 | [8] 0.992 | [9] 1.05 | [10] 1.02 | S. cerevisiae deletion strains, locus YKL190W, strain CNB1, stronger effect = lower value 0.995 | [11] 1.04 | [12] 0.978 | [13] 0.99 | [14] 1.04 | [15] 1.02 | [16] 0.996 | [17] 0.998 | S. cerevisiae deletion strains, locus YNL128W, strain TEP1, stronger effect = lower value 1 | [18] 1.05 | [19] 1.02 | [20] 0.983 | [21] 1 | [22] 0.989 | [23] 1 | [24] 1.06 | S. cerevisiae strains, strain wild type, stronger effect = lower value 1.01
